PNC inhibitor: perinucleolar compartment assembly inhibition. 140,000 tested, 3.1% active. activity change (PNC), negative = inhibition, % at 10 µM. PC3M PTB-GFP, PNC prevalence imaging, 16 h; stronger effect = lower value. AID 2417;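 active means readout at or below -70, meaning at least 70% loss of cells showing the perinucleolar compartment, a nuclear body marking cancer cells; inconclusive means readout between -30 and a set limit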;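 further: plate controls were DMSO wells for no effect and camptothecin positive control wells for full effect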
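Read-out is percentage of cells bearing a perinucleolar compartment, from automated 20x imaging of fixed, Hoechst-stained PC3M PTB-GFP cells. Cells were seeded 4 h, then exposed 16 h to compound (23 nl of library stock) in duplicate plates.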
KDM4E inh: JMJD2E (human) inhibition | JMJD2E catalytic domain, FDH-coupled NADH fluorescence (FDH is formaldehyde dehydrogenase) | Potency, µM (titrated, usually from 57.1 µM), for the others: at the highest dose activity change, negative = inhibition, usual class: inhibitors | 230,000 tested, 1.6% active | AID 2147; active means well fitted inhibition curve with a large enough effect, not every such curve was filed as active; inconclusive means small, poorly fitted or top-dose-only effect, or another doubt; inactive means no such curve, though single readings can be large or run the other way;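 further: potency means the concentration at half of the fitted maximal effect; 0% = wells with enzyme and -100% = buffer wells without enzyme; nearly all actives have a fitted effect of over 50% in size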
Tau FP inhib: inhibitors of human tau fibril formation | P10636 | K18 P301L tau heparin fibrillization, Alexa594 FP, 6 h | Potency, µM (doses to about 57.7 µM), for inactives: top-dose activity, negative = inhibition, most hits filed as inhibitors | 280,000 tested, 0.39% active | AID 1468; further: potency means the concentration at half of the fitted maximal effect; nearly all actives have a fitted effect of over 55% in size
Target sequence (P10636 561-689 P618L limits assumed): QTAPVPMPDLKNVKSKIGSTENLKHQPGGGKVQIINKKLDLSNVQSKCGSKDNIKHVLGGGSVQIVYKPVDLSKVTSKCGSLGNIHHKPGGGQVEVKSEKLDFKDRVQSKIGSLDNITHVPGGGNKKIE
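Read-out: fluorescence polarization of Alexa 594-labeled tau (0.24 uM), 555 nm excitation, 632 nm emission. Mixtures held 15 uM unlabeled K18 P301L, compound and 20 uM heparin, pH 7 acetate buffer, incubated 6 hr at 37 C.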
Tau fluor cs: counter-screen for tau fibril formation inhibitors; 280,000 tested, 0.93% active; tau K18 P301L Alexa594 fluorescence, heparin fibrillization; AID 1463; Potency, µM (series often up to 57.7 µM), inactives show at the highest dose activity change, negative = decrease; further: potency means the concentration at half of the fitted maximal effect; nearly all actives have a fitted effect of over 55% in size
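Human K18 P301L tau (15 uM unlabeled plus 0.24 uM Alexa 594-labeled, final) in 100 mM sodium acetate pH 7 was mixed with compound and 20 uM heparin and incubated 6 hr at 37 C.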
NPSR antag: neuropeptide S receptor (human) antagonism, cAMP. Potency, µM (highest dose often 38.3 µM), for the others: top-dose activity change, negative = inhibition, usual class: inhibitors. CHO-NPSR cells, cAMP TR-FRET, antagonist mode. 220,000 tested, 1% active. AID 1461; further: potency means the concentration at half of the fitted maximal effect; nearly all actives have a fitted effect of over 50% in size
Target sequence (Q6W5P4 whole entry, looked up): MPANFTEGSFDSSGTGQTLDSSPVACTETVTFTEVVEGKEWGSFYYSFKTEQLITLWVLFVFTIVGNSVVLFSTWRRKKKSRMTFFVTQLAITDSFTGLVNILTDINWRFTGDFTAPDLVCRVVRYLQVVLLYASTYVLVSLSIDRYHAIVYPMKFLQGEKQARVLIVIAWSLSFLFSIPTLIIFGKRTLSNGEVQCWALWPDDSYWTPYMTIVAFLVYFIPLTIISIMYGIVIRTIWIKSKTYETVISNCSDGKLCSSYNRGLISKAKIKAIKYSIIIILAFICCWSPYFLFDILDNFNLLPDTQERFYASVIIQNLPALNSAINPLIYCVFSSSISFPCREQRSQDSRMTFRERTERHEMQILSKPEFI
Tau fibril ThT: blocks human tau fibril formation measured by thioflavin T. recombinant tau K18 P301L (four-repeat tau fragment), heparin-induced fibrillization, ThT fluorescence. Potency, µM (top dose mostly 57.4 µM), without a hit: top-dose activity, negative = inhibition, hits mostly inhibitors. 270,000 tested, 2.1% active; further: potency means the concentration at half of the fitted maximal effect; nearly all actives have a fitted effect of over 55% in size
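In this qHTS, human K18 P301L tau is incubated with compound and heparin for 6 hr at 37 C, and Thioflavin T fluorescence then reports fibril load.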
An asterisk follows results filed as active; u = inconclusive; x = no result given; [ ] = dose if it differs, or a comment. Rows were chosen to be rich in hits. Some 5.1% of all compounds tested hit in one or more screens of this group. Unless noted, the call rests on the fitted dose curve; in most records, active means well fitted curve in the direction sought with a large enough effect; inconclusive means small, poorly fitted or top-dose-only effect, or another doubt; inactive means no such curve, though single readings can be large; an effect the other way counts as inactive or inconclusive. Unless noted, on the % scale 0 is the no-effect control and ±100 the full control effect.

SMILES | PNC inhibitor | KDM4E inh | Tau FP inhib | Tau fluor cs | NPSR antag | Tau fibril ThT
COc1ccc(NC(=O)Cc2csc(COc3cccc(C)c3)n2)c(OC)c1 | x | x | -2.6% | -14.9% | x | u
C/C(=N/Nc1ccc(F)cc1)c1ccc(Cl)s1 | u | -14.0% | 7.4% | 14.1µM*[quencher] | -0.9%[46.1 µM] | u
O=C(/C(=C/c1ccc(Cl)cc1)c1nc2ccccc2[nH]1)c1cccs1 | 27.3 | -1.3% | u | -28.6% | 2µM* | 15.8µM*
O=C(CN1CCN(C/C=C/c2ccccc2)CC1)Nc1cc([N+](=O)[O-])ccc1Cl | -123.8* | 4.6% | 3.0% | 7.2% | 1.4% | 8.7%
CC(C)COc1ccc(C(=O)N(Cc2cccc(F)c2)C2CCS(=O)(=O)C2)cc1 (stereo unspecified) | x | x | -2.7% | -14.9% | x | 1.1%
Cc1cc(C(F)(F)F)nn1Cc1n[nH]c(=S)n1Cc1ccccc1 | -100.0* | -20.4% | 0.5% | -7.8% | 11.7%[46.1 µM] | -6.4%
COC(=O)c1ccc(NC(=O)C(c2ccccc2)N2Cc3ccccc3C2=O)cc1 (stereo unspecified) | x | x | 3.9% | -18.1% | x | -0.8%
O=c1c(-c2ccc(Cl)cc2)c(C(F)(F)F)oc2c(CN3CCCCC3)c(O)ccc12 | x | x | -4.1% | -7.7% | x | 3.7%
O=C1NC(=S)CN1c1ccccc1 | x | u | u | -19.3% | 17.3% | 31.6µM*
COc1ccc(-c2[nH]ncc2N=Nc2ccccc2)cc1 | x | -13.8% | u | u | -40.7% | 15.8µM*
COc1ccc(OC)c(-c2c3c([nH]c(=S)c2C#N)CCCC3)c1 | x | -10.4% | -7.7% | -2.4% | -18.9% | -13.0%
CCN(CC)CCCNc1oc(/C=C/c2ccc(OC)c(OC)c2)nc1C#N | x | x | 3.3% | -8.7% | x | -10.8%
CCOC(=O)c1ccc(NC(=S)NCCc2ccccc2)cc1 | u | -28.2% | 1.9% | u | -18.7%[46.1 µM] | u
CC(C)c1ccc(Nc2cc(C(=O)NCCCN(C)Cc3ccccc3)c3ccccc3n2)cc1 | x | x | -5.9% | u | x | 6.0%
CC(CCc1ccccc1)NC(=O)CSc1n[nH]c(-c2ccc(F)cc2)n1 (stereo unspecified) | x | x | -6.6% | -20.3% | x | 0.9%
COc1cccc(-c2nn(C)c3sc(C(=O)NCCc4cccc(C)c4)cc23)c1 | x | x | u | u | x | -5.0%
Cc1ccc(OCCOCCn2c(-c3ccc(Cl)cc3)nc3ccccc3c2=O)cc1 | x | x | -7.7% | -16.5% | x | -5.8%
Oc1ccc(-c2csc(Nc3ncccn3)n2)c(O)c1 | x | 6.9% | u | u | -2.3% | u
Cc1cccc(C(=O)Nc2sc(-c3ccccc3)cc2C(=O)O)c1 | x | u | 14.1% | u | 12.6µM* | 14.1µM*
CCN(CC)S(=O)(=O)c1ccc(/C=C/C(=O)Nc2ccc(N3CCOCC3)cc2)cc1 | x | 3.9% | u | 31.6µM*[quencher] | 28.6% | 15.8µM*
COc1ccc(Cl)cc1NC(=O)CSC1=Nc2ccccc2C2=NC(CC(=O)NC3CCCCC3)C(=O)N12 (stereo unspecified) | x | x | -10.8% | u | x | u
Cc1ccc(-c2cc(C(=O)N/N=C/c3c[nH]c4ccccc34)[nH]n2)cc1 | u | u | u | 15.8µM*[quencher] | -21.5% | u
CCSc1ncc(/C=N/Nc2ccc(F)cc2)n1C | 42.8 | 3.2% | 5.0% | u | -20.9%[46.1 µM] | 8.91µM*
COc1cc2cccc(OC)c(=O)c2c(O)c1OC | -23.2 | -3.2% | 7.3% | -2.6% | -7.4% | u
Cc1cccc(-c2nc3c4ccccc4n(Cc4cccc(Cl)c4)c(=O)n3n2)c1 | x | x | -8.2% | -5.4% | x | 14.2%
SMILES | PNC inhibitor | KDM4E inh | Tau FP inhib | Tau fluor cs | NPSR antag | Tau fibril ThT
COc1ccc(-c2nc(-c3cccs3)c(-c3cccs3)[nH]2)cc1O | 14.6 | u | -1.6% | 12.6µM*[quencher] | 10µM* | 12.6µM*
CCOC(=O)c1cnc(SC)nc1NCCOC | x | -0.5% | 2.3% | 3.2% | 8.0% | 13.4%
CCOc1cccc(CN2CCN(c3cccc(C(F)(F)F)c3)CC2)c1O | 42.4 | -13.4% | 5.3% | -20.3% | 10µM* | u
COc1cc(/C=C(\C#N)c2nc3ccccc3[nH]2)ccc1OCc1ccccc1F | x | x | u | -21.2% | x | 4.2%
NC(=O)C1(N2CCCCC2)CCN(C(=S)NCCc2ccccc2)CC1 | x | 0.5% | 5.2% | -3.8% | 2.8% | 0.2%
Cc1ccc(-c2noc(CN(C(=O)Cc3ccccc3)C(C)C)n2)cc1 | -81.1* | -2.1% | 10.9% | -12.0% | -23.5%[46.1 µM] | -8.0%
CCOc1ccc2c(c1)-c1c(ssc1=S)C(C)(C)N2C(=O)CSC1=NCCS1 | 8.6 | 2.1% | 14.7% | u | -28.2% | u
CCC(C)(C)NC(=O)C1CCC(CNS(=O)(=O)c2ccc3c(c2)CC(C)N3C(C)=O)CC1 (stereo unspecified) | x | x | 5.5% | -3.9% | x | -0.8%
N=C(N)SCc1ccccn1 | -91.0* | -5.2% | -0.2% | -0.7% | 11.2% | 2.4%
O=C(NCc1cccs1)C1CCN(C(=O)N2CCOc3ccc(Cl)cc32)CC1 | x | x | -1.3% | -3.1% | x | -18.0%
COc1cc(CNc2nc3ccccc3n2C)cc(OC)c1OC | u | -4.7% | 2.5% | 3.3% | 6.8% | 2.5%
Cc1c(NC(=O)c2sc3ccccc3c2Cl)cccc1-c1nc2ccccc2o1 | x | x | -10.1% | 1.1% | x | -5.3%
CN(C)c1ccc(NC(=O)c2cn(-c3ccccc3)nc2-c2cccs2)cc1 | u | -25.3% | 13.7% | 8.91µM*[quencher] | -19.5%[46.1 µM] | u
O=C(N/N=C/c1cc2c3c(c1O)CCCN3CCC2)c1ccccc1O | -112.8* | 31.6µM* | -5.2% | 11.2µM*[quencher] | -10.6% | 12.6µM*
C[C@H](NS(=O)(=O)c1ccccc1F)C(=O)OCC(=O)N1CCc2ccccc21 | -93.4* | 6.6% | -5.1% | -5.3% | -11.0%[46.1 µM] | -7.6%
CSc1nnc(CNC(=O)C23CC4CC(CC(C4)C2)C3)n1Cc1ccccc1 | -115.1* | 4.4% | 4.4% | 0.4% | 0.2% | -2.8%
